# In the supplement of paper PMC8387472:
# Compound: CC(=O)O/N=C1\C(=O)N(Cc2cc(Cl)ccc2Cl)c2ccc(Cl)cc21
# Experiment: fraction of 1-bp insertions among edited reads; higher = more 1-bp insertion outcomes
# Conditions: mESC; 2uM; 72 h treatment, harvest day 5
row,Target,fraction of 1-bp insertions among edited reads
1,"0.0 (DMSO control at this site: 1-bp insertion 0.463, MH deletion 0.339, edited 0.14) AGGATTACCGAGACCTACGCGAACCGAAATCGCTGTCCGGTGCGCAAGCAGGGCTGGCGTC",0.437
2,"3.0 (DMSO control at this site: 1-bp insertion 0.109, MH deletion 0.149, edited 0.09) TGCTAGCGCCCCCACAAAGCGGACCAGCCAGCACTATAGGGAATAAGGCCAACTTGCACCC",0.126
3,"7.0 (DMSO control at this site: 1-bp insertion 0.128, MH deletion 0.374, edited 0.098) TACTCAACCGAGACCTACGCGAACCGAAATCGTATGCCGGTGCGCAAGCAGGGCTGGCGTC",0.105
4,"39.0 (DMSO control at this site: 1-bp insertion 0.328, MH deletion 0.371, edited 0.204) CTGCACAGTCACTTAGGATAGGAGAAGATGATGTATAGGGTTTAGTGGGAGATGTTGCAAG",0.334
5,21.0 CGATTGAGAGTCAAACGGGCCAGAAAACTCCGGGAACGGGCCAGAAAACTCCGGGGCATGG,0.0304
6,"25.0 (DMSO control at this site: 1-bp insertion 0.017, MH deletion 0.774, edited 0.143) GGGCCTGAATGGTGTGGACATCTACTCGCTGGTGAGCTGGTGACTGAAAACATTCAGTGGC",0.0158
7,27.0 CCAGAATTAGAACATATCATCTGGACCCTTTTCCATCTGGACCCTTTTCCAGCACACCCTG,0.107
